# Values joined by “and” are separate entries in the source; they are usually repeats but may differ in a detail not shown here. Equal entries are not always repeated. Values without a mark were called inactive. Results filed as inconclusive are left out. Active and inactive are the calls of the source. Unless noted, the call rests on the fitted dose curve; in most records, active means well fitted curve in either direction with a large enough effect (not every such curve was filed as active); inconclusive means small, poorly fitted or top-dose-only effect, or another doubt; inactive means flat fitted curve, though single readings scatter.
# Columns and labels:
# [1] = Stat Signaling Pathway (AID 446); conditions: ME-180 (cervical carcinoma) SIE beta-lactamase reporter, IL-6 stimulated, 5 h;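 further: ME-180 cervical cancer cells given 40 pM IL-6 alongside compound; SIE-controlled beta-lactamase reporter measured as 460/530 nm FRET emission ratio; on the % scale 0 is the no-effect control and ±100 the full control effect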
# How it was run: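 Emission at 460 and 530 nm (excitation 405 nm) reports SIE-controlled beta-lactamase in ME-180 cells. Cells received compound with 40 pM IL-6 for 5 hrs at 37 C; data scaled between 300 pM IL-6 and 125 nM JAK-inhibitor controls.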
# [2] = target: Glucocorticoid receptor (Homo sapiens) (UniProt P04150); assay: GR-GFP Redistribution (AID 450;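 active means compounds whose dose series gives a full or clear partial fitted curve of increased nuclear translocation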; further: potency means the concentration at half of the fitted maximal effect); conditions: U2OS GR-GFP nuclear translocation, laser cytometry, 2 h
# [3] = target: Glucocorticoid receptor (Homo sapiens) (UniProt P04150); assay: GR-EFC Redistribution (AID 451; calls by dose curve; further: potency means the concentration at half of the fitted maximal effect); conditions: CHO-K1 GR-EFC translocation, beta-gal luminescence, 2 h
# How it was run: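 CHO-K1 cells stably expressing nuclear-localized β-gal enzyme acceptor and GR fused C-terminally to the enzyme donor fragment; ligand-driven nuclear translocation restores β-gal by complementation. Compounds titrated up to 46 uM final, 2 h at 37 °C; luminescence read.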
# [4] = target: Mitogen-activated protein kinase 10 (Mus musculus) (UniProt Q61831); assay: JNK3 AlphaScreen Assay (AID 530); conditions: JNK3 lysate, c-Jun phosphorylation; series mostly up to 57.1 µM;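 further: kinase came from lysate of stimulated human HepG2 cells; signal reports phosphorylation of biotinylated GST-cJun 1-79 at Ser73 with 10 µM ATP; on the % scale 0 is the no-effect control and ±100 the full control effect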
# How it was run: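 Biotinylated GST-cJun(1-79) served as substrate for JNK3 in HepG2 lysates stimulated with IL-1beta and TNF-alpha. ATP was 10 uM final, pH 7.6. Ser73 phosphorylation was quantified by AlphaScreen (680 nm excitation).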
# [5] = Cell Viability - NIH 3T3 (AID 541; active means well fitted curve in the direction sought with a large enough effect; an effect the other way counts as inactive or inconclusive;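 further: cells exposed to compound for 40 hours; nearly all actives have a fitted effect of over 25% in size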; further: potency means the concentration at half of the fitted maximal effect;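 on activity change, negative = cytotoxicity: plate controls were DMSO alone for no effect and tamoxifen positive control for full effect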); conditions: NIH 3T3 cell viability, qHTS; activity change, negative = cytotoxicity: at 92.2 µM (top of the series)
# How it was run: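 qHTS format; 40 hr compound exposure, 37 °C; CellTiter-Glo luminescence (cellular ATP) read-out after 20 min at RT. Decrease in ATP = cytotoxicity; AC50 from standard Hill fit.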
# [6] = Cell Viability - HUV-EC-C (AID 542; active means well fitted curve in the direction sought with a large enough effect; an effect the other way counts as inactive or inconclusive;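 further: cells exposed to compound for 40 hours; on the % scale 0 is the no-effect control and ±100 the full control effect; nearly all actives have a fitted effect of over 35% in size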); conditions: HUV-EC-C endothelial cell viability, qHTS; series mostly up to 92.2 µM
# How it was run: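 Luminescent ATP read-out (CellTiter-Glo, 20 min room temperature) after 40 hr compound treatment of HUV-EC-C cells at 37 °C. Concentration-response data fitted with the standard Hill equation to give AC50; tamoxifen and doxorubicin served as positive controls.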
# [7] = Cell Viability - H-4-II-E (AID 543; active means well fitted curve in the direction sought with a large enough effect; an effect the other way counts as inactive or inconclusive;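 further: cells exposed to compound for 40 hours; nearly all actives have a fitted effect of over 35% in size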; further: potency means the concentration at half of the fitted maximal effect); conditions: H-4-II-E rat hepatoma viability; series mostly up to 92.2 µM
# How it was run: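 qHTS, rat hepatoma H-4-II-E, 1500 cells/well; 40 hr compound exposure, 37 °C; CellTiter-Glo ATP luminescence after 20 min RT; AC50 by standard Hill fit.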
# [8] = Cell Viability - Renal Proximal Tubule (AID 545; active means well fitted curve in the direction sought with a large enough effect; an effect the other way counts as inactive or inconclusive;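 further: cells exposed to compound for 40 hours; 0% = DMSO only and -100% = 100 µM tamoxifen; nearly all actives have a fitted effect of over 40% in size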); conditions: renal proximal tubule cells viability; at 91.7 µM (top of the series) unless noted
# How it was run: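 Cytotoxicity is scored as a concentration-dependent drop in cellular ATP in primary rat renal proximal tubule cells exposed for 40 hr. AC50 derives from Hill modelling.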
# [9] = Cell Viability - N2a (AID 540; active means well fitted curve in the direction sought with a large enough effect; an effect the other way counts as inactive or inconclusive;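 further: plate controls were DMSO alone for no effect and tamoxifen control for full effect; nearly all actives have a fitted effect of over 45% in size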); conditions: N2a mouse neuroblastoma cell viability; at 92.2 µM (top of the series)
# How it was run: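 N2a mouse neuroblastoma, 1500 cells/well, 5 hr settle; compound 40 hr, 37 °C; CellTiter-Glo 20 min RT; luminescence; Hill-fit AC50.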
# [10] = Cell Viability - SH-SY5Y (AID 544; active means well fitted curve in the direction sought with a large enough effect; an effect the other way counts as inactive or inconclusive;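 further: cells exposed to compound for 40 hours; nearly all actives have a fitted effect of over 55% in size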; further: potency means the concentration at half of the fitted maximal effect;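 on viability change, negative = cytotoxic: 0% = DMSO alone and -100% = 100 µM tamoxifen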); conditions: SH-SY5Y neuroblastoma cell viability; viability change, negative = cytotoxic: at 92.2 µM (top of the series)
# How it was run: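 SH-SY5Y, 1500 cells/well, 5 hr pre-incubation 37 °C; cpd 40 hr 37 °C; CellTiter-Glo 20 min RT; luminescence (ATP) read. qHTS concentration-response, Hill fit → AC50. Tamoxifen, doxorubicin as positive controls.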
# Glucocorticoid receptor (Homo sapiens), sequence (P04150 whole entry, looked up, the tested form may be a part): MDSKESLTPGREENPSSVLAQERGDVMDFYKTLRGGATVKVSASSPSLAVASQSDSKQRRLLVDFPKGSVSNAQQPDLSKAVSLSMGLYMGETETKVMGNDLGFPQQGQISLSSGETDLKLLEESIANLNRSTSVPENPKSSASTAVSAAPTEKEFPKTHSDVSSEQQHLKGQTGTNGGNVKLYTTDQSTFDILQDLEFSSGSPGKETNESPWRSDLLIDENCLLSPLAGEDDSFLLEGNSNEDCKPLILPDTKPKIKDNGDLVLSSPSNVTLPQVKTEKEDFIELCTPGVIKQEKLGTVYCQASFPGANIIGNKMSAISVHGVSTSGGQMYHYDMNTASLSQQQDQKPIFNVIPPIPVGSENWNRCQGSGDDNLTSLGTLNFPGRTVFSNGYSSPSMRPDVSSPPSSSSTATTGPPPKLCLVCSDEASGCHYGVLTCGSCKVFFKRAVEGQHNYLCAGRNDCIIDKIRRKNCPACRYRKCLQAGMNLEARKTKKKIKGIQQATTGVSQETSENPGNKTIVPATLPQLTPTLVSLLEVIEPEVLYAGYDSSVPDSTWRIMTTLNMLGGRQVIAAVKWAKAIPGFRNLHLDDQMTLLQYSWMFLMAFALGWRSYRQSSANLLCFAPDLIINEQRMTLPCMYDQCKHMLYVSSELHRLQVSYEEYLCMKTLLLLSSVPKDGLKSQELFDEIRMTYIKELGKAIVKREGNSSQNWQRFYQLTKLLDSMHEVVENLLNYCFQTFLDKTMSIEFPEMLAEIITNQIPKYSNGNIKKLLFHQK
structure (smiles),measurement,setting,value
C=C1CC[C@@]2(O)[C@H]3Cc4ccc(O)c5c4[C@@]2(CCN3CC2CC2)[C@H]1O5,"activity, negative = inhibition",[1]; at 17.2 µM (top of the series),2.91%
same,Potency,[2],> 20.6 µM
CC(=O)[C@H]1CC[C@H]2[C@@H]3CC[C@H]4C[C@H](O)CC[C@]4(C)[C@H]3C(=O)C[C@]12C,"activity, negative = inhibition",[1]; at 17.2 µM (top of the series),-6.19%
O=[N+]([O-])c1cc([As](=O)(O)O)ccc1O,"activity, negative = inhibition",[1]; at 17.2 µM (top of the series),10.9%
same,Potency,[2],> 20.6 µM
same,Potency,[3],> 20.6 µM
same,outcome,[4],inactive
CCC(COC(=O)c1cc(OC)c(OC)c(OC)c1)(c1ccccc1)N(C)C (stereo not given),"activity, negative = inhibition",[1]; at 17.2 µM (top of the series),-7.98%
CC[N+]1(C)CCCC(OC(=O)C(O)(c2ccccc2)c2ccccc2)C1 (stereo not given),"activity, negative = inhibition",[1]; at 17.2 µM (top of the series),-1.5%
same,Potency,[2],> 20.6 µM
Clc1cccc(N2CCNCC2)c1,"activity, negative = inhibition",[1]; at 38 µM (top of the series),3.38%
same,Potency,[2],> 46 µM
same,Potency,[3],> 46 µM
same,outcome,[4],inactive
CN(C)[C@@H]1C(=O)C(C(N)=O)=C(O)[C@@]2(O)C(=O)C3=C(O)c4c(O)cccc4[C@@](C)(O)[C@H]3C[C@@H]12,"activity, negative = inhibition",[1]; at 17.2 µM (top of the series),-6.17%
same,Potency,[2],> 20.6 µM
CCn1cc(C(=O)O)c(=O)c2ccc(C)nc21,"activity, negative = inhibition",[1]; at 17.2 µM (top of the series),10.7% and -2.6%
same,"activity, negative = inhibition",[1]; at 38 µM (top of the series),-7%
same,outcome,[4],inactive
COc1ccc(Cc2nccc3cc(OC)c(OC)cc23)cc1OC,"activity, negative = inhibition",[1]; at 17.2 µM (top of the series),-7.28%
same,"activity, negative = inhibition",[1]; at 38 µM (top of the series),-33.5%
O=c1[nH]c2ccccc2n1CCCN1CCC(n2c(=O)[nH]c3cc(Cl)ccc32)CC1,"activity, negative = inhibition",[1]; at 7.69 µM (top of the series),-2.55%
same,"activity, negative = inhibition",[1]; at 17.2 µM (top of the series),1.15% and 2.02%
same,"activity, negative = inhibition",[1]; at 38 µM (top of the series),-0.208%
same,outcome,[4],inactive
Fc1ccc(C(OCCN2CCN(CCCc3ccccc3)CC2)c2ccc(F)cc2)cc1,"activity, negative = inhibition",[1]; at 17.2 µM (top of the series),-6.45%
same,"activity, negative = inhibition",[1]; at 38 µM (top of the series),-18.6%
same,Potency,[2],> 46 µM and > 20.6 µM
same,Potency,[3],> 46 µM and > 20.6 µM
same,outcome,[4],inactive
CC(CCc1ccccc1)NC(C)C(O)c1ccc(O)cc1 (stereo not given),"activity, negative = inhibition",[1]; at 17.2 µM (top of the series),22.4%
same,Potency,[2],> 20.6 µM
O=C1CC[C@@]2(O)[C@H]3Cc4ccc(O)c5c4[C@@]2(CCN3CC2CC2)[C@H]1O5,"activity, negative = inhibition",[1]; at 17.2 µM (top of the series),2.9%
Cc1cccc(C)c1NC1=NCCCS1,"activity, negative = inhibition",[1]; at 17.2 µM (top of the series),3.23%
same,"activity, negative = inhibition",[1]; at 38 µM (top of the series),9.43%
same,outcome,[4],inactive
O=c1[nH]c2ccccc2n1C1CCN(CCCC(c2ccc(F)cc2)c2ccc(F)cc2)CC1,Potency,[2],> 46 µM and > 20.6 µM
same,Potency,[3],> 46 µM and > 20.6 µM
same,outcome,[4],inactive
Oc1ccc(Cl)cc1Cc1ccccc1,outcome,[4],inactive
same,"activity change, negative = cytotoxicity",[5],-0.588%
same,outcome,[6],inactive
same,Potency,[7],inactive
same,"activity change, negative = cytotoxicity",[8],-8.93%
NP(N)(=O)NC(=O)c1ccc(F)cc1,Potency,[2],> 46 µM
same,Potency,[3],> 46 µM
same,outcome,[4],inactive
NCC(O)c1ccc(O)cc1 (stereo not given),outcome,[4],inactive
same,"activity change, negative = cytotoxicity",[9],-14.9%
same,"activity change, negative = cytotoxicity",[5],-28.6%
same,outcome,[6],inactive
same,Potency,[7],inactive
same,"viability change, negative = cytotoxic",[10],-12.1%
same,"activity change, negative = cytotoxicity",[8],-6.15%
Oc1ccccc1-c1ccccc1,outcome,[4],inactive
same,"activity change, negative = cytotoxicity",[9],-8.25%
same,"activity change, negative = cytotoxicity",[5],-15.3%
same,outcome,[6],inactive
same,Potency,[7],inactive
same,"viability change, negative = cytotoxic",[10],-9.19%
same,"activity change, negative = cytotoxicity",[8],"-16.3% [at 91.7 µM, primary cells of rat origin]"
C[C@]12C/C(=C/O)C(=O)C[C@@H]1CC[C@@H]1[C@@H]2CC[C@@]2(C)[C@H]1CC[C@]2(C)O,outcome,[4],inactive
same,"activity change, negative = cytotoxicity",[5],-114% (active)
same,"viability change, negative = cytotoxic",[10],-95.9% (active)
same,"activity change, negative = cytotoxicity",[8],-89.1% (active)
CNCC(O)c1ccc(O)cc1 (stereo not given),"activity, negative = inhibition",[1]; at 17.2 µM (top of the series),14.9%
same,Potency,[2],> 20.6 µM
same,"activity change, negative = cytotoxicity",[9],-10.6%
same,"activity change, negative = cytotoxicity",[5],2.22%
same,outcome,[6],inactive
same,Potency,[7],inactive
same,"viability change, negative = cytotoxic",[10],-15.7%
same,"activity change, negative = cytotoxicity",[8],-6.79%
N[C@@H](Cc1ccc(N(CCCl)CCCl)cc1)C(=O)O,outcome,[4],inactive
same,"activity change, negative = cytotoxicity",[9],-94.8% (active)
same,"activity change, negative = cytotoxicity",[5],-113% (active)
same,Potency,[7],50.1 µM (active)
same,Potency,[10],0.251 µM (active)
same,"activity change, negative = cytotoxicity",[8],-104% (active)
NN=C(N)N,"activity, negative = inhibition",[1]; at 38 µM (top of the series),13% and 15.8%
same,outcome,[4],inactive
C#CCN(C)[C@H](C)Cc1ccccc1,Potency,[2],> 46 µM
same,Potency,[3],> 46 µM
same,outcome,[4],inactive
CN(C)CCN(C)CCc1ccc(Cl)c(Cl)c1,Potency,[2],> 46 µM
same,Potency,[3],> 46 µM
same,outcome,[4],inactive
Cc1ccc(S(=O)(=O)N[C@@H](CCCCN)C(=O)CCl)cc1,"activity, negative = inhibition",[1]; at 38 µM (top of the series),-67% (active)
same,Potency,[2],> 46 µM
same,Potency,[3],> 46 µM
same,outcome,[4],inactive
CCCN1CCC[C@@H]2Cc3nc(N)ncc3C[C@H]21,"activity, negative = inhibition",[1]; at 38 µM (top of the series),-19.8%
same,outcome,[4],inactive
COC1(CS(=O)c2ccccc2)CCN(CCc2c[nH]c3ccc(F)cc23)CC1 (stereo not given),Potency,[2],> 46 µM
same,Potency,[3],> 46 µM
same,outcome,[4],inactive
Oc1cccc2cccnc12,"activity, negative = inhibition",[1]; at 7.69 µM (top of the series),-1.23%
same,outcome,[4],inactive
same,"activity change, negative = cytotoxicity",[9],-89.1% (active)
same,Potency,[5],12.6 µM (active) and 10 µM (active)
same,Potency,[7],39.8 µM (active)
same,Potency,[10],3.98 µM (active)
same,"activity change, negative = cytotoxicity",[8],-13.9% and -16.1%
Clc1ccc(COC(Cn2ccnc2)c2ccc(Cl)cc2Cl)cc1 (stereo not given),"activity, negative = inhibition",[1]; at 17.2 µM (top of the series),-23%
same,Potency,[2],> 20.6 µM
same,outcome,[4],inactive
same,"activity change, negative = cytotoxicity",[9],-110% (active)
same,"activity change, negative = cytotoxicity",[5],-82% (active)
same,Potency,[7],39.8 µM (active)
same,"viability change, negative = cytotoxic",[10],-84.8% (active)
same,"activity change, negative = cytotoxicity",[8],-83.1% (active)
CCOP(=S)(OCC)Oc1cc(C)nc(C(C)C)n1,outcome,[4],inactive
same,"activity change, negative = cytotoxicity",[9],-3.66%
same,"activity change, negative = cytotoxicity",[5],-10%
same,outcome,[6],inactive
same,Potency,[7],inactive
same,"viability change, negative = cytotoxic",[10],-9.46%
same,"activity change, negative = cytotoxicity",[8],-3.55%
Nc1ccncc1,"activity, negative = inhibition",[1]; at 38 µM (top of the series),18.2%
same,outcome,[4],inactive
CCN(CC)C(=O)N[C@@H]1C=C2c3cccc4[nH]cc(c34)C[C@@H]2N(C)C1,"activity, negative = inhibition",[1]; at 38 µM (top of the series),4.62%
same,Potency,[2],> 46 µM
same,Potency,[3],> 46 µM
same,outcome,[4],inactive
N[C@@H]1C[C@H]1c1ccccc1,"activity, negative = inhibition",[1]; at 38 µM (top of the series),20.3%
same,outcome,[4],inactive
C=C(C)[C@H]1Cc2c(ccc3c2O[C@@H]2COc4cc(OC)c(OC)cc4[C@@H]2C3=O)O1,Potency,[2],> 46 µM
same,Potency,[3],> 46 µM
c1ccc2c(c1)Nc1ccccc1S2,outcome,[4],inactive
same,"activity change, negative = cytotoxicity",[9],-21.6%
same,"activity change, negative = cytotoxicity",[5],-26.2%
same,outcome,[6],inactive
same,Potency,[7],inactive
same,"viability change, negative = cytotoxic",[10],-26%
same,"activity change, negative = cytotoxicity",[8],-25%
OCCOc1ccccc1,outcome,[4],inactive
same,"activity change, negative = cytotoxicity",[9],-13.3%
same,"activity change, negative = cytotoxicity",[5],-18.9%
same,outcome,[6],inactive
same,Potency,[7],inactive
same,"viability change, negative = cytotoxic",[10],-18.2%
same,"activity change, negative = cytotoxicity",[8],-6.83%
CCCC(C)(COC(N)=O)COC(=O)NC(C)C (stereo not given),"activity, negative = inhibition",[1]; at 17.2 µM (top of the series),5.53%
same,outcome,[4],inactive
same,"activity change, negative = cytotoxicity",[9],4.75%
same,"activity change, negative = cytotoxicity",[5],-2.14%
same,outcome,[6],inactive
same,Potency,[7],inactive
same,"viability change, negative = cytotoxic",[10],1.5%
same,"activity change, negative = cytotoxicity",[8],4.58%

# — PubChem BioAssay (NCATS)
